Data: the supplement of paper PMC8975748
Counter-ions that a name gives are not always drawn. ± gives the standard deviation of the averaged measurements.

Tests used:
[1] = test system: Saccharomyces cerevisiae BY4741 SeMeCo community; experiment: mean cell size (pixel area) (pixels); higher = larger cells; conditions: 10 µM; 24 h; SM minimal medium
Method in brief: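 In this assay, mean cell pixel area per well was obtained from automated confocal images of paraformaldehyde-fixed yeast analysed in Harmony. The cells were a Saccharomyces cerevisiae BY4741 community with four plasmids, each complementing one auxotrophy and carrying a fluorescent marker, grown for 24 h in SM medium with drug at a final 10 µM in 384-well plates. Values are averaged across 3 replicates. Same SeMeCo high-content imaging drug screen: Selleck FDA-approved drugs at 10 µM, 24 h in SM medium, 384-well plates, 3 replicates.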

[2] = test system: Saccharomyces cerevisiae BY4741 SeMeCo community; experiment: z-score of prototroph abundance vs DMSO median; higher = larger share of this subpopulation than in DMSO controls; conditions: 10 µM; 24 h; SM minimal medium; subpopulation (auxotrophy): Prototroph
Method in brief: (§1)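 Scoring was based on each subpopulation's abundance, expressed as a z-score against the vehicle-well median. A Saccharomyces cerevisiae BY4741 community with four plasmids, each restoring one auxotrophy and encoding a distinct fluorescent protein, was pre-grown overnight to OD600 1.0, diluted to 0.3, and added at 70 µl to 384-well plates acoustically predosed with library drugs (10 µM final). It then grew 24 h in minimal SM medium before paraformaldehyde fixation and automated confocal microscopy, with single-auxotroph fluorescent strains setting thresholds and autofluorescence correction.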

[3] = test system: Saccharomyces cerevisiae BY4741 SeMeCo community; experiment: z-score of subpopulation abundance vs DMSO median, subpopulation auxotrophic for M; higher = larger share of this subpopulation than in DMSO controls; conditions: 10 µM; 24 h; SM minimal medium; subpopulation (auxotrophy): M
Method in brief: as §1

[4] = test system: Saccharomyces cerevisiae BY4741 SeMeCo community; experiment: z-score of subpopulation abundance vs DMSO median, subpopulation auxotrophic for L; higher = larger share of this subpopulation than in DMSO controls; conditions: 10 µM; 24 h; SM minimal medium; subpopulation (auxotrophy): L
Method in brief: as §1

[5] = test system: Saccharomyces cerevisiae BY4741 SeMeCo community; experiment: z-score of subpopulation abundance vs DMSO median, subpopulation auxotrophic for U; higher = larger share of this subpopulation than in DMSO controls; conditions: 10 µM; 24 h; SM minimal medium; subpopulation (auxotrophy): U
Method in brief: as §1

[6] = test system: Saccharomyces cerevisiae BY4741 SeMeCo community; experiment: z-score of subpopulation abundance vs DMSO median, subpopulation auxotrophic for H; higher = larger share of this subpopulation than in DMSO controls; conditions: 10 µM; 24 h; SM minimal medium; subpopulation (auxotrophy): H
Method in brief: as §1

[7] = test system: Saccharomyces cerevisiae BY4741 SeMeCo community; experiment: z-score of subpopulation abundance vs DMSO median, subpopulation auxotrophic for LU; higher = larger share of this subpopulation than in DMSO controls; conditions: 10 µM; 24 h; SM minimal medium; subpopulation (auxotrophy): LU
Method in brief: as §1

[8] = test system: Saccharomyces cerevisiae BY4741 SeMeCo community; experiment: z-score of subpopulation abundance vs DMSO median, subpopulation auxotrophic for LM; higher = larger share of this subpopulation than in DMSO controls; conditions: 10 µM; 24 h; SM minimal medium; subpopulation (auxotrophy): LM
Method in brief: as §1

[9] = test system: Saccharomyces cerevisiae BY4741 SeMeCo community; experiment: z-score of subpopulation abundance vs DMSO median, subpopulation auxotrophic for HM; higher = larger share of this subpopulation than in DMSO controls; conditions: 10 µM; 24 h; SM minimal medium; subpopulation (auxotrophy): HM
Method in brief: as §1

[10] = test system: Saccharomyces cerevisiae BY4741 SeMeCo community; experiment: z-score of subpopulation abundance vs DMSO median, subpopulation auxotrophic for HU; higher = larger share of this subpopulation than in DMSO controls; conditions: 10 µM; 24 h; SM minimal medium; subpopulation (auxotrophy): HU
Method in brief: as §1

[11] = test system: Saccharomyces cerevisiae BY4741 SeMeCo community; experiment: z-score of subpopulation abundance vs DMSO median, subpopulation auxotrophic for UM; higher = larger share of this subpopulation than in DMSO controls; conditions: 10 µM; 24 h; SM minimal medium; subpopulation (auxotrophy): UM
Method in brief: as §1

[12] = test system: Saccharomyces cerevisiae BY4741 SeMeCo community; experiment: z-score of subpopulation abundance vs DMSO median, subpopulation auxotrophic for HL; higher = larger share of this subpopulation than in DMSO controls; conditions: 10 µM; 24 h; SM minimal medium; subpopulation (auxotrophy): HL
Method in brief: as §1

[13] = test system: Saccharomyces cerevisiae BY4741 SeMeCo community; experiment: z-score of subpopulation abundance vs DMSO median, subpopulation auxotrophic for HLU; higher = larger share of this subpopulation than in DMSO controls; conditions: 10 µM; 24 h; SM minimal medium; subpopulation (auxotrophy): HLU
Method in brief: as §1

[14] = test system: Saccharomyces cerevisiae BY4741 SeMeCo community; experiment: z-score of subpopulation abundance vs DMSO median, subpopulation auxotrophic for HLM; higher = larger share of this subpopulation than in DMSO controls; conditions: 10 µM; 24 h; SM minimal medium; subpopulation (auxotrophy): HLM
Method in brief: as §1

[15] = test system: Saccharomyces cerevisiae BY4741 SeMeCo community; experiment: z-score of subpopulation abundance vs DMSO median, subpopulation auxotrophic for HUM; higher = larger share of this subpopulation than in DMSO controls; conditions: 10 µM; 24 h; SM minimal medium; subpopulation (auxotrophy): HUM
Method in brief: as §1

[16] = test system: Saccharomyces cerevisiae BY4741 SeMeCo community; experiment: z-score of subpopulation abundance vs DMSO median, subpopulation auxotrophic for LUM; higher = larger share of this subpopulation than in DMSO controls; conditions: 10 µM; 24 h; SM minimal medium; subpopulation (auxotrophy): LUM
Method in brief: as §1

[17] = test system: Saccharomyces cerevisiae BY4741 SeMeCo community; experiment: z-score of subpopulation abundance vs DMSO median, subpopulation auxotrophic for HLUM; higher = larger share of this subpopulation than in DMSO controls; conditions: 10 µM; 24 h; SM minimal medium; subpopulation (auxotrophy): HLUM
Method in brief: as §1

Row | SMILES | mean cell size [1] | z-score of prototroph abundance [2] | z-score of subpopulation abundance [3] | z-score of subpopulation abundance [4] | z-score of subpopulation abundance [5] | z-score of subpopulation abundance [6] | z-score of subpopulation abundance [7] | z-score of subpopulation abundance [8] | z-score of subpopulation abundance [9] | z-score of subpopulation abundance [10] | z-score of subpopulation abundance [11] | z-score of subpopulation abundance [12] | z-score of subpopulation abundance [13] | z-score of subpopulation abundance [14] | z-score of subpopulation abundance [15] | z-score of subpopulation abundance [16] | z-score of subpopulation abundance [17]
1 | NCC[C@H](O)C(=O)N[C@@H]1C[C@H](N)[C@@H](O[C@H]2O[C@H](CN)[C@@H](O)[C@H](O)[C@H]2O)[C@H](O)[C@H]1O[C@H]1O[C@H](CO)[C@@H](O)[C@H](N)[C@H]1O [Amikacin disulfate] | 11.9 ± 0.14 | 0.25 | -0.8 | 0.46 | 0.78 | -0.3 | 0.07 | -0.17 | -1.21 | -0.01 | 0.57 | -0.25 | 0.12 | -0.68 | -0.51 | -0.03 | 0.42
2 | COc1ccc2cc3[n+](cc2c1OC)CCc1cc2c(cc1-3)OCO2 [Berberine chloride] | 12.5 ± 0.26 | -0.22 | 0.33 | 0.44 | -0.13 | 0.04 | -0.32 | 0.14 | -0.15 | -0.79 | -0.09 | 0.31 | 0.27 | -0.32 | -0.38 | -0.34 | -0.12
3 | CCCNC(C)C(=O)Nc1ccccc1C (stereo not drawn) [Prilocaine hydrochloride] | 12.28 ± 0.063 | -0.24 | -0.36 | 0.41 | 0.86 | -0.67 | 1.11 | 0.83 | -0.46 | 0.08 |  | 0.03 | -0.01 | -0.05 | -0.27 | 0.73 | 0.58
4 | O=C1C(N(CO)C(=O)NCO)N(CO)C(=O)N1CO (stereo not drawn) [Diazolidinyl urea] | 12.1 ± 0.16 |  | -1.49 | 0.77 | -0.26 | -0.72 | 0.3 | -0.49 | -1.17 | -0.75 |  | -0.07 | 0.05 | -0.27 | -0.76 | -0.16 | 0.51
5 | CN(C)CC/C=C1/c2ccccc2Sc2ccc(Cl)cc21 [Chlorprothixene] | 12.2 ± 0.36 | 0.08 | 0.73 | -0.89 | 0.62 | -1 | -0.59 | 0.18 | -0.62 | 0.13 | 0.34 | -0.06 | -0.48 | -0.36 | -0.32 | -0.1 | -0.55
6 | CCOC(=O)C1=C(COCCN)NC(C)=C(C(=O)OC)[C@@H]1c1ccccc1Cl [Levamlodipine] | 12.5 ± 0.2 | 3.33 | 5.72 | 1.13 | -7.34 | 2.66 | -6.47 | 3.35 | 4.13 | -6.75 |  |  | -3.25 | 1.82 | -5.45 | -4.52 | -1.12
7 | Cc1ccc(-c2ncc(Cl)cc2-c2ccc(S(C)(=O)=O)cc2)cn1 [Etoricoxib] | 12.4 ± 0.17 |  | 0.51 | 0.57 | -0.32 | -0.35 | -0.52 | 0.07 | -0.1 | -0.51 |  | -0.03 | 0.34 | -0.16 | -0.71 | -0.03 | -0.24
8 | C[C@@H]1CC(=O)NN=C1c1ccc(NN=C(C#N)C#N)cc1 [Levosimendan] | 12.5 ± 0.19 |  | -0.05 | -0.16 | 0.92 | -0.43 | 0.42 | -0.47 | 0.22 | 0.25 | 0.05 |  | -0.67 | -0.43 | 0.67 | -0.29 | -0.43
9 | Cc1c(OCC(F)(F)F)ccnc1C[S+]([O-])c1nc2ccccc2[nH]1 (stereo not drawn) [Lansoprazole] | 12.5 ± 0.14 | -0.04 | -0.85 | 1.12 | -0.71 | 1.84 | -0.54 | 1.16 | -0.45 | 0.54 | -1.1 |  | 0.76 | 0.03 | -0.3 | 1.02 | 1.37
10 | Oc1c(I)cc(I)c2cccnc12 [Diiodohydroxyquinoline] | 12.1 ± 0.48 | -3.05 | -0.3 | 0.99 | 2.25 | 2.75 | 3.93 | 0.38 | 2.21 | 2.97 |  | 2.9 | 4.17 | 2.46 | 1.2 | 2.87 | 1.67
11 | CC(C)(C)C(=O)C(Oc1ccc(Cl)cc1)n1ccnc1 (stereo not drawn) [Climbazole] | 11.3 ± 0.047 | -9.09 | 7.09 | -2.61 | -1.3 | 2.84 | -2.81 | 0.49 | 9.21 | 4.67 | 24.4 |  | 1.28 | 12.1 | 9.71 | 5.42 | 8.88
12 | O=c1ccc2cc(O)c(O)cc2o1 [Esculetin] | 12.7 ± 0.16 | 2.22 | 5.32 | 1.75 | -7.81 | 3.92 | -7.32 | 3.28 | 3.75 | -7.17 | -8.53 |  | -3.44 | 1.67 | -4.69 | -3.61 | -0.38
13 | COC(=O)C1=C(C)NC(C)=C(C(=O)OCCN2CCN(C(c3ccccc3)c3ccccc3)CC2)C1c1cccc([N+](=O)[O-])c1 (stereo not drawn) [Manidipine] | 12 ± 0.18 |  | 1.78 | 0.96 | -1.02 | 2.53 | -1.04 | 2.53 | 2.14 | 0.65 | -0.6 | 2.76 | 1.73 | 0.64 | 2.11 | 0.72 | 0.6
14 | CC#C[C@]1(O)CC[C@H]2[C@@H]3CCC4=CC(=O)CCC4=C3[C@@H](c3ccc(N(C)C)cc3)C[C@@]21C [Mifepristone] | 12.3 ± 0.19 | -1.1 | 0.43 | 1.02 | -0.36 | 1.2 | 0.63 | 0.79 | 1.66 | 0.29 |  | 1.2 | 0.41 | 0.44 | 1.71 | 0.67 | -0.67
